{
  "source": "PubChem BioAssay AID602144",
  "about": "(Vanderbilt Specialized Chemistry Center, 2011)",
  "note": "Calls of active or inactive are those of the source. Rule as the data show it: active = remaining activity below about 50%; inactive = the rest.",
  "data": [
    {"target": "Phospholipase D1 (Homo sapiens) (UniProt Q13393)", "test": "PLD1 inhibitors in cells, Calu-1 cells, single concentration (AID 602144);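 also: tested at 200 nM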", "settings": "cellular PLD1 activity, active compounds read low", "values": [
      {"smiles": "O=C(NCCN1CCC(n2nnc3ccccc32)CC1)c1ccc2ccccc2c1", "remaining activity": "19.1% (active)"},
      {"smiles": "C[C@@H](CN1CCC(n2c(=O)[nH]c3ccc(F)cc32)CC1)NC(=O)c1ccc(F)cc1", "remaining activity": "16% (active)"},
      {"smiles": "NC1(CN2CCC(n3c(=O)[nH]c4cc(Cl)ccc43)CC2)CCCC1", "note": "(tested in a mixture with another compound)", "remaining activity": "70.2% (inactive)"},
      {"smiles": "C[C@H](CN1CCC2(CC1)CNCc1ccccc12)NC(=O)c1ccc2ccccc2c1", "remaining activity": "126% (inactive)"},
      {"smiles": "CCCCS(=O)(=O)NCCN1CCC(n2c(=O)[nH]c3ccccc32)CC1", "remaining activity": "124% (inactive)"},
      {"smiles": "O=C(NCCN1CCN(c2ccncc2)CC1)c1ccccc1-c1ccccc1", "remaining activity": "147% (inactive)"},
      {"smiles": "O=C(NCCN1CCC(n2c(=O)[nH]c3ccccc32)CC1)c1ccc(Cc2ccccc2)cc1", "remaining activity": "91.5% (inactive)"},
      {"smiles": "CCS(=O)(=O)NCCN1CCC(n2c(=O)[nH]c3ccccc32)CC1", "remaining activity": "121% (inactive)"},
      {"smiles": "O=c1[nH]c2ccccc2n1C1CCN(CCNS(=O)(=O)c2ccc([N+](=O)[O-])cc2)CC1", "remaining activity": "119% (inactive)"},
      {"smiles": "C[C@@H](CN1CCC(n2c(=O)[nH]c3cc(-c4ccsc4)ccc32)CC1)NC(=O)[C@H]1C[C@@H]1c1ccccc1", "remaining activity": "41.3% (active)"},
      {"smiles": "C[C@@H](CN1CCC2(CC1)CN(S(C)(=O)=O)c1ccccc12)NC(=O)c1ccc2ccccc2c1", "remaining activity": "119% (inactive)"},
      {"smiles": "CN(CCN1CCC(n2c(=O)[nH]c3ccccc32)CC1)C(=O)c1ccc2ccccc2c1", "remaining activity": "75.5% (inactive)"},
      {"smiles": "O=C(NCCN1CCC(n2nnc3ccccc32)CC1)C1CC1c1ccccc1", "note": "(configuration not stated)", "remaining activity": "52.7% (inactive)"},
      {"smiles": "COc1cc(C(=O)NCCN2CCN(c3ccncc3)CC2)ccc1N", "remaining activity": "90.7% (inactive)"},
      {"smiles": "Cc1cccc(NC(=S)NCCN2CCC(n3c(=O)[nH]c4ccccc43)CC2)c1", "remaining activity": "148% (inactive)"},
      {"smiles": "C[C@@H](CN1CCC(c2nc3ccccc3[nH]2)CC1)NC(=O)C1CC1c1ccccc1", "note": "(some centres not stated)", "remaining activity": "87.4% (inactive)"},
      {"smiles": "O=C(Cc1ccc2ccccc2c1)NCCN1CCC(n2c(=O)[nH]c3ccccc32)CC1", "remaining activity": "87.7% (inactive)"},
      {"smiles": "O=C(NCCN1CCC(n2c(=O)[nH]c3ccccc32)CC1)Nc1ccccc1F", "remaining activity": "102% (inactive)"},
      {"smiles": "Cc1ccccc1NC(=S)NCCN1CCC(n2c(=O)[nH]c3ccccc32)CC1", "remaining activity": "173% (inactive)"},
      {"smiles": "CCCS(=O)(=O)NCCN1CCC(n2c(=O)[nH]c3ccccc32)CC1", "remaining activity": "120% (inactive)"},
      {"smiles": "C[C@@H](CN1CCC(n2c(=O)[nH]c3ccccc32)CC1)NC(=O)c1ccc(C(F)(F)F)cc1", "remaining activity": "36.5% (active)"},
      {"smiles": "C[C@@H](CN1CCC(n2c(=O)[nH]c3ccccc32)CC1)NC(=O)c1ccc[nH]1", "remaining activity": "48.2% (active)"},
      {"smiles": "O=C(NCCN1CCC2(CCc3ccccc32)CC1)[C@H]1C[C@@H]1c1ccccc1", "remaining activity": "125% (inactive)"},
      {"smiles": "O=C(NCCN1CCC(n2c(=O)[nH]c3ccccc32)CC1)Nc1cccc(OC(F)(F)F)c1", "remaining activity": "131% (inactive)"},
      {"smiles": "O=C1Cc2cc(CCN3CCN(c4nsc5ccccc45)CC3)c(Cl)cc2N1", "remaining activity": "75.1% (inactive)"},
      {"smiles": "C[C@@H](CN1CCC2(CC1)CN(S(C)(=O)=O)c1ccccc12)NC(=O)[C@H]1C[C@@H]1c1ccccc1", "remaining activity": "148% (inactive)"},
      {"smiles": "O=C(NCCN1CCC2(CC1)CNCc1ccccc12)c1cnc2ccccc2c1", "remaining activity": "95.4% (inactive)"},
      {"smiles": "O=C(NCCN1CCC2(CC1)CNc1ccccc12)c1ccc2ccccc2c1", "remaining activity": "43.9% (active)"},
      {"smiles": "C[C@@H](CN1CCC(n2c(=O)[nH]c3cc(F)ccc32)CC1)NC(=O)c1ccc(F)c(F)c1", "remaining activity": "19.7% (active)"},
      {"smiles": "O=C(NCCN1CCC(n2c(=O)[nH]c3ccccc32)CC1)c1cccc2ccc3ccccc3c12", "remaining activity": "75.2% (inactive)"},
      {"smiles": "COc1cccc(N2CCN(CCNC(=O)c3ccc(C)cc3)CC2)c1", "remaining activity": "84.8% (inactive)"},
      {"smiles": "C[C@@H](CN1CCC2(CCc3ccccc32)CC1)NC(=O)c1ccc2ccccc2c1", "remaining activity": "91.4% (inactive)"},
      {"smiles": "C[C@H](CN1CCC(n2c(=O)[nH]c3cc(Cl)ccc32)CC1)NC(=O)c1cc2ccccc2[nH]1", "remaining activity": "0.888% (active)"},
      {"smiles": "O=C(CCN1CCC(n2c(=O)[nH]c3ccccc32)CC1)NCc1ccc(Cl)cc1", "remaining activity": "98.9% (inactive)"},
      {"smiles": "O=C(NCCN1CCC(n2c(=O)[nH]c3ccccc32)CC1)c1ccc(-c2ccccc2)o1", "remaining activity": "38.7% (active)"},
      {"smiles": "CC(C)C(=O)N[C@@H](C)CN1CCC(n2c(=O)[nH]c3ccccc32)CC1", "remaining activity": "104% (inactive)"},
      {"smiles": "CC(C)[C@@H](CN1CCC(n2c(=O)[nH]c3ccccc32)CC1)NC(=O)[C@@H]1C[C@H]1c1ccccc1", "remaining activity": "82.9% (inactive)"}
    ]}
  ]
}
